The entries come from a sample that favours hits as a whole.
p53 reactivator: restores transcriptional activity of mutant p53 | H1299 p53-A138V BP100-luciferase reporter, luminescence, 24 h | Potency, µM (top dose mostly 92.2 µM), for the others: at the highest dose activity change, positive = activation, actives largely listed as activators | actives 0.063% (n = 320,000) | AID 504706; active means well fitted activation curve with a large enough effect; inconclusive means small, poorly fitted or top-dose-only effect; inactive means no such curve, though single readings can be large or run the other way; further: potency means the concentration at half of the fitted maximal effect; % of control where 0% means no effect; nearly all actives have a fitted effect of over 45% in size
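p53-null H1299 cells stably carrying temperature-sensitive p53-A138V and a BP100-luciferase reporter were pinned with compounds (4-point, 1:5 series) and held 24 hrs at 37 deg C. Luminescence was read 10 min after detection reagent.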
CXXC DNA block: MLL CXXC-DNA interaction inhibition. MLL-CXXC / FITC-HOXA9 DNA fluorescence polarization. Potency, µM (highest dose often 115 µM), for the others: at the highest dose activity change, negative = inhibition, actives largely listed as inhibitors. actives 0.037% (n = 290,000). AID 2662; active means well fitted inhibition curve with a large enough effect in the polarisation, with a control signal flat, not every such curve was filed as active; inconclusive means small, poorly fitted or top-dose-only effect, or effect the other way, or a change in a side signal; inactive means no such curve, though single readings can be large or run the other way; the % refers to the polarisation; further: potency means the concentration at half of the fitted maximal effect
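Fluorescence polarization: 7 uM MLL-CXXC (stock) preincubated 5 min with compounds, then 50 nM fluorescein-HOX-A9 DNA (stock) added; 30 min ambient. Buffer 50 mM Tris-HCl pH 7.5, 50 mM NaCl, 1 mM DTT, 0.05% BSA.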
Menin MLL FP FL: menin-MLL binding inhibition, fluorescein peptide; Fluorescence polarization, fluorescein-MLL peptide displacement from menin; FP activity change, % at 61.4 µM; 290,000 tested, under 10 active; AID 1766; active means well fitted curve in the direction sought with a large enough effect in the polarisation, not every such curve was filed as active; inconclusive means small, poorly fitted or top-dose-only effect, or effect the other way, or a change in a side signal; inactive means no such curve, though single readings can be large or run the other way; the % refers to the polarisation; further: % of control where 0% means no effect
ClpP mod: qHTS Assay for Activators of ClpP; ATP-dependent Clp protease proteolytic subunit (Bacillus subtilis (strain 168)), P80244; purified B. subtilis ClpP, FRET peptide cleavage, 20 min; Potency, µM (series often up to 57.5 µM), for inactives: top-dose activity change, negative = active; actives 1.9% (n = 340,000); active means well fitted falling curve with a large enough effect; inconclusive means small, poorly fitted or top-dose-only effect; inactive means no such curve, though single readings can be large or run the other way; further: potency means the concentration at half of the fitted maximal effect; the source files actives as falling curves though it sought activators and does not explain the sign; nearly all actives have a fitted effect of over 65% in size
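Purified B. subtilis ClpP, 10 microg/mL final in Tris/HCl pH8 with KCl, BSA, glycerol and Tween-20, cleaved an Abz/nitrotyrosine-quenched decapeptide. Fluorescence (ex 320, em 430) was read at 0 and 20 min at room temperature. Delta was normalized to 5.8 microM ADEP and DMSO/no-enzyme controls.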
Menin MLL FP TR: menin-MLL binding inhibition, Texas Red mutant peptide | O00255 | Menin + Texas Red MLL mutant peptide, fluorescence polarization | Potency, µM (top dose mostly 61.6 µM), without a hit: top-dose FP activity change, negative = inhibition, actives largely listed as inhibitors | actives 0.23% (n = 270,000) | AID 1768; active means well fitted inhibition curve with a large enough effect in the polarisation, with a control signal flat, not every such curve was filed as active; inconclusive means small, poorly fitted or top-dose-only effect, or effect the other way, or a change in a side signal; inactive means no such curve, though single readings can be large or run the other way; the % refers to the polarisation; further: potency means the concentration at half of the fitted maximal effect; % of control where 0% means no effect
Active calls of the source: *; [ ] = remark or other dose.

What do the screens show for `CC(C(=O)c1ccccc1)[n+]1cccc(Cl)c1` (stereo not given)?
ClpP mod: 1%

How did COc1ccc(C2=Nn3c(nnc3-c3ccccc3C)SC2)cc1 do in these assays?
Menin MLL FP FL: 1; Menin MLL FP TR: -7%

Results for Cc1nn(C)cc1/C=C/C(=O)c1ccccc1 ?
p53 reactivator: inconclusive; CXXC DNA block: -2%; Menin MLL FP FL: 3; ClpP mod: -13%

What do the screens show for `Cc1cc(C)c(NC(=O)C2CCN(C(=O)N3CC(C)Oc4ccc(Cl)cc43)CC2)c(C)c1` (stereo not given)?
ClpP mod: 0%

How did CSc1ncccc1C(=O)OCC(=O)NCCC1=CCCCC1 do in these assays?
p53 reactivator: 5%; ClpP mod: 0%

Results for Cc1ccc(NC2CCCN(C(=O)c3ccc4nccnc4c3)C2)cc1C (stereo not given) ?
p53 reactivator: -6%; CXXC DNA block: -5%; ClpP mod: 16µM*

Results for COc1cccc(COc2ccc3c(C)c(Cc4ccccc4)c(=O)oc3c2)c1 ?
ClpP mod: 13µM*

What do the screens show for `Cc1cccc(-n2c(=O)[nH]c3c(C(N)=O)nc(C(C)C)nc32)c1`?
p53 reactivator: -7%; CXXC DNA block: -9%; Menin MLL FP FL: -4; ClpP mod: 22µM*; Menin MLL FP TR: 12%

How did Cc1cccc(CN2CC34C=CC(CC3S2(=O)=O)O4)c1 (stereo not given) do in these assays?
Menin MLL FP FL: 5; Menin MLL FP TR: 14%

What do the screens show for `CCOP(=O)(Nc1cccc2oc(=O)c3ccccc3c12)OCC`?
ClpP mod: 11µM*

How did CCOc1ccc(-c2ccc3nnc(SCC(=O)NCC4CCCO4)n3n2)cc1 (stereo not given) do in these assays?
p53 reactivator: 0%; ClpP mod: 32µM*

Results for CN(C)c1ccc(/C=C/c2ccnc3ccccc23)cc1Br ?
ClpP mod: -2%

Results for COc1cc(OC)c2c(c1)OC(c1ccccc1)CC2=O (stereo not given) ?
Menin MLL FP FL: -6; Menin MLL FP TR: -11%[24.8 µM]

How did O=C(CN1CCCc2ccccc21)N/N=C/c1ccccc1O do in these assays?
p53 reactivator: 15%; CXXC DNA block: 6%; Menin MLL FP FL: 5; ClpP mod: 28µM*; Menin MLL FP TR: inconclusive

How did CN1CCc2c(sc(/N=C/c3cccs3)c2C(N)=O)C1 do in these assays?
p53 reactivator: inconclusive; CXXC DNA block: 25%; Menin MLL FP FL: inconclusive; ClpP mod: 10µM*; Menin MLL FP TR: -26%

What do the screens show for `CC(C)[C@H](NC(=O)[C@@H]1CSSC[C@H](NC(=O)[C@H](CC(=O)O)NC(=O)[C@H](C)NC(=O)[C@@H](NC(=O)CNC(=O)[C@H](C)N)[C@@H](C)O)C(=O)N[C@@H](Cc2ccccc2)C(=O)N[C@@H](Cc2c[nH]c3ccccc23)C(=O)N[C@@H](CCCCN)C(=O)N[C@@H](Cc2ccc(O)cc2)C(=O)N1)C(=O)O`?
Menin MLL FP FL: 2; Menin MLL FP TR: -10%

What do the screens show for `Cc1cc(=O)oc2cc(OCC3CC(c4ccc(Br)cc4)=NO3)ccc12` (stereo not given)?
p53 reactivator: 10%; CXXC DNA block: 7%; Menin MLL FP FL: 5; ClpP mod: 28µM*; Menin MLL FP TR: 9%

What do the screens show for `CC(=O)Nc1ccc(S(=O)(=O)Oc2ccc(/C=C3\SC(N)=NC3=O)cc2)cc1`?
p53 reactivator: -4%; CXXC DNA block: 2%; Menin MLL FP FL: -1; Menin MLL FP TR: 14µM*

How did CC(C)NS(=O)(=O)c1cc(C(F)(F)F)ccc1/C=C/C(=O)O do in these assays?
ClpP mod: 0%

What do the screens show for `Cc1ccc2nc(N)[nH]c(=O)c2c1Sc1ccncc1`?
CXXC DNA block: -2%; Menin MLL FP FL: 2; Menin MLL FP TR: 5%

What do the screens show for `CCOC(=O)c1[nH]c2ccccc2c1NC(=O)CCN1CCN(C(=O)OCC)CC1`?
p53 reactivator: -12%; CXXC DNA block: 15%; Menin MLL FP FL: -8; ClpP mod: 22µM*; Menin MLL FP TR: 10%

How did COc1cc2c(=O)n(CC3CCCO3)c(=O)n(CC(=O)Nc3cccc(Cl)c3)c2cc1OC (stereo not given) do in these assays?
p53 reactivator: -2%; CXXC DNA block: 8%; Menin MLL FP FL: 2; ClpP mod: 32µM*; Menin MLL FP TR: 12%

How did COc1ccc(S(=O)(=O)Nc2cccc(-c3ccc(N4CCC(C)CC4)nn3)c2)cc1OC do in these assays?
ClpP mod: -5%

Results for Fc1ccc(Nc2nc3ccccc3c3nncn23)c(Cl)c1 ?
ClpP mod: 9%

Results for CC(C)(C)c1ccc(-c2nc(C#N)c(NCc3cccnc3)o2)cc1 ?
p53 reactivator: 10%; CXXC DNA block: 3%; Menin MLL FP FL: -1; ClpP mod: 32µM*; Menin MLL FP TR: 16%

What do the screens show for `COc1cc2c(-c3ccc(O)cc3)nc3c(c(C)nn3-c3ccccc3)c2cc1OC`?
p53 reactivator: -7%; CXXC DNA block: 4%; Menin MLL FP FL: 11; ClpP mod: 8.9µM*; Menin MLL FP TR: inconclusive

How did CCCCCOC(=O)Cc1c(O)c2ccccc2n(C)c1=O do in these assays?
p53 reactivator: 3%; CXXC DNA block: -5%; Menin MLL FP FL: 2; ClpP mod: 28µM*; Menin MLL FP TR: 4%

How did CCCCSc1nc(-c2ccc(OC)cc2)ccc1C#N do in these assays?
ClpP mod: 4%

Results for CN(C)c1ccc(/C=C/c2ccnc3ccc(N)cc23)cc1 ?
ClpP mod: 2%

How did NCCCC[C@H](NC(=O)[C@H](Cc1c[nH]c2ccccc12)NC(=O)[C@H](CC(=O)O)NC(=O)[C@H](Cc1cnc[nH]1)NC(=O)[C@H](CO)NC(=O)[C@H](Cc1c[nH]c2ccccc12)NC(=O)[C@H](Cc1cnc[nH]1)NC(=O)[C@@H]1CCC(=O)N1)C(=O)N1CCC[C@H]1C(=O)NCC(N)=O do in these assays?
Menin MLL FP FL: -1; Menin MLL FP TR: -4%

Results for O=C(NCCc1ccccc1)C1CCN(Cc2cccc3ccccc23)CC1 ?
CXXC DNA block: 18%; Menin MLL FP FL: -1; ClpP mod: 16µM*; Menin MLL FP TR: -14%

What do the screens show for `CCCCc1nnc(NC(=O)c2oc3ccc(OC)cc3c2C)s1`?
p53 reactivator: 12%; ClpP mod: 32µM*

Results for Cc1cc2oc(=O)c3c(c2cc1OCc1nn[nH]n1)CCCC3 ?
p53 reactivator: 4%; CXXC DNA block: -1%; Menin MLL FP FL: 7; ClpP mod: 25µM*; Menin MLL FP TR: 1%

What do the screens show for `COc1ccc(OC)c(/C=C/C(=O)N(C)CC(=O)Nc2ccc(N3CCOCC3)cc2)c1`?
p53 reactivator: -11%; ClpP mod: 28µM*

Results for CCc1nc(N(CC)CC)c2oc3ccccc3c2n1 ?
p53 reactivator: -5%; CXXC DNA block: -4%; Menin MLL FP FL: 1; ClpP mod: -8%; Menin MLL FP TR: -8%

Source: PubChem BioAssay (National Center for Advancing Translational Sciences (NCATS))
